In PubChem BioAssay (NCATS):
Several values for one entry are separate records, joined by “and”; a condition that tells them apart may be missing. Identical values can stand only once. Results filed as inconclusive are left out. Unmarked numbers belong to inactive results. Activity calls are given as the source filed them. The call rests on the fitted dose curve; in most records, active means well fitted cell-killing curve with a large enough effect; inconclusive means small, poorly fitted or top-dose-only effect; inactive means no such curve, though single readings can be large or run the other way.

assay: qHTS of pediatric cancer cell lines to identify multiple opportunities for drug repurposing: Primary screen for NB1643 cells (AID 1347099); conditions: NB1643 neuroblastoma viability, CellTiter-Glo luminescence, 48 h; series mostly up to 46 µM; activity change, negative = cytotoxic: at the top concentration; further: nearly all actives have a fitted effect of over 50% in size
Text: Drug repurposing or repositioning has been offered as a strategy for drug development in oncology programs. This approach has special potential for childhood cancers and other rare or orphan diseases, where the expected return on new drug development has been a disincentive to pharmaceuticals. […] In this project we exploit the poly-pharmacology of drugs to discover new indications via phenotypic screening of a panel of 19 well-characterized cell lines derived from solid tumors seen in children and adolescents. The goal is to identify approved drugs with previously unrecognized anticancer properties that has the potential to reveal new mechanisms and biological processes involved in carcinogenesis or drug resistance. We employed a titration-based paradigm (quantitative high-throughput screening or qHTS), where all compounds were tested at multiple concentrations for their effect on cell viability. Concentration-response curves (CRCs) were derived directly from the primary screen, and both potency and efficacy values were used to identify compounds with robust bioactivity profiles. We screened the NIH Chemical Genomics Center (NCGC) Pharmaceutical Collection (NPC) and Mechanism Interrogation Plate (MIPE) small molecule collections of approved and investigational compounds against these cell lines; and measured metabolically active cells after 48 hours of compound treatment as a proxy for cell viability. […] Assay Submitter: Nathalia J. Martinez, National Center for Advancing Translational Sciences, National Institutes of Health, Rockville, MD, USA; email: natalia.martinez@nih.gov Shen, M et al. Quantitative high-throughput phenotypic screening of pediatric cancer cell lines identifies multiple opportunities for drug repurposing. Oncotarget 2017 Dec 19;9(4):4758-4772. PMID 29435139.
The cells were obtained from University of North Carolina (UNC), Pediatric Preclinical Testing Program (PPT), and Coriell Institute (CI). qHTS cell viability assay: Cells were assayed in growth media at a density of 500-1,000 cells/well. Five microliters of cells were dispensed into 1,536-well, white, solid-bottom, TC-treated plates (Greiner Bio One) using a multidrop dispenser and incubated at 37 degrees C, 5% CO2, under a humidified atmosphere for 5 hours. Twenty-three nanoliters of compounds and controls (neutral control DMSO or positive control bortezomib at final concentration of 2.3 µM) were subsequently transferred by Kalypsys pintool. For primary screens, the MIPE collection was tested at 11-point dilutions (final concentrations range from 0.78 nM to 46 µM) and the NPC collection at 8-point dilutions (final concentrations range from 0.59 nM to 46 µM). Compounds tested in follow-up screens were assayed at 11-point dilutions. Cells were incubated for 48 hours, followed by addition of 3 µL of CellTiter-Glo (Promega). After a 15 min incubation at room temperature, samples were analyzed for luminescence intensity using a ViewLux High-throughput CCD imager equipped with clear filters.
Potency means the concentration at half of the fitted maximal effect.

Structure (SMILES)	Potency	activity change, negative = cytotoxic [%]
CC(C)(C)C(=O)OCOP(=O)(COCCn1cnc2c(N)ncnc21)OCOC(=O)C(C)(C)C	11.9 µM (active) and 18.7 µM (active)	
CC1=CC(=O)c2ccccc2C1=O	16600 nM (active)	
C[C@]12C=CC(=O)C=C1CC[C@@H]1[C@@H]2C(=O)C[C@@]2(C)[C@H]1CC[C@]2(O)C(=O)CO		3.88
C[C@@H](NCCCc1cccc(C(F)(F)F)c1)c1cccc2ccccc12		-7.68
C[C@@H]1CN(c2c(F)c(N)c3c(=O)c(C(=O)O)cn(C4CC4)c3c2F)C[C@H](C)N1	inactive	
Nc1nc(F)nc2c1ncn2[C@@H]1O[C@H](CO)[C@@H](O)[C@@H]1O	372 nM (active)	
CCn1cc(C(=O)O)c(=O)c2cc(F)c(N3CCNCC3)cc21	inactive	
COc1cc([C@@H]2c3cc4c(cc3[C@H](O)[C@H]3COC(=O)[C@H]23)OCO4)cc(OC)c1OC	59.6 nM (active)	
CCN1CCCC1CNC(=O)c1cc(S(N)(=O)=O)ccc1OC (stereo not given)		16.5
CC[C@H](NC(C)C)[C@H](O)c1ccc(O)c2[nH]c(=O)ccc12	inactive	
Cc1oc(=O)oc1CN1CCN(c2cc3c(cc2F)c(=O)c(C(=O)O)c2n3C(C)S2)CC1 (stereo not given)		-14.3
CC(C)(C#N)c1cc(Cn2cncn2)cc(C(C)(C)C#N)c1	inactive	
CCN(CC)CCn1c(=O)c(Cc2ccc(OC)cc2)nc2ccccc21		-10.3
CCN(CC)CC#CCOC(=O)C(O)(c1ccccc1)C1CCCCC1 (stereo not given)		-8.79
CCc1cc(C(N)=S)ccn1	inactive	
CCC(=O)O[C@]1(C(=O)SCF)[C@H](C)C[C@H]2[C@@H]3C[C@H](F)C4=CC(=O)C=C[C@]4(C)[C@@]3(F)[C@@H](O)C[C@@]21C		12.5
O=C(NCC1CN(c2ccc(N3CCOCC3=O)cc2)C(=O)O1)c1ccc(Cl)s1 (stereo not given)		-8.31
COc1ccc2c(c1)c(CC(=O)OCC(=O)O)c(C)n2C(=O)c1ccc(Cl)cc1	inactive	
CCOC(=O)c1ccc(C#Cc2ccc3c(c2)C(C)(C)CCS3)nc1		-4.81
CC(=O)[C@H]1CC[C@H]2[C@@H]3CC=C4C[C@@H](O)CC[C@]4(C)[C@H]3CC[C@]12C	inactive	

Structure (SMILES)	Potency	activity change, negative = cytotoxic [%]
COc1ccc2cc3[n+](cc2c1OC)CCc1cc2c(cc1-3)OCO2	15 µM (active) and 18.7 µM (active)	
CC(=O)Oc1ccccc1C(=O)Nc1ncc([N+](=O)[O-])s1	42.9 µM (active) and 21.1 µM (active)	
Cc1cccc(Nc2ccncc2S(=O)(=O)NC(=O)NC(C)C)c1	inactive	
Nc1nc(N)c2nc(CNc3ccc(C(=O)NC(CCC(=O)O)C(=O)O)cc3)cnc2n1 (stereo not given)		-3.61
NCCCC(O)(P(=O)(O)O)P(=O)(O)O	inactive	
N[C@@H](C(=O)N[C@@H]1C(=O)N2C(C(=O)O)=C(Cl)CS[C@H]12)c1ccccc1	inactive	
NC(=O)N1c2ccccc2CC(=O)c2ccccc21	inactive	
CCOCC(O)COc1ccc(NC(=O)CC[S+](C)C)cc1 (stereo not given)	inactive	
Cc1nnc(C(=O)NC(C)(C)c2nc(C(=O)NCc3ccc(F)cc3)c(O)c(=O)n2C)o1	inactive	
COc1cc(NS(=O)(=O)c2ccc(N)cc2)nc(OC)n1	inactive	
NC(N)=NC(N)=NCCc1ccccc1		-1.25
CN(C)c1ccc(C(=C2C=CC(=[N+](C)C)C=C2)c2ccc(N(C)C)cc2)cc1	3.35 µM (active) and 7.43 µM (active)	
O=C(O)C1CCCN(CCC=C(c2ccccc2)c2ccccc2)C1 (stereo not given)		5
CCC(C)(C)c1ccc(CC(C)CN2C[C@@H](C)O[C@@H](C)C2)cc1 (stereo not given in full)		18
O=C(N[C@H](CO)[C@H](O)c1ccc([N+](=O)[O-])cc1)C(Cl)Cl	inactive	
CCn1cc(C(=O)O)c(=O)c2cc(F)c(N3CCN(C)CC3)cc21	inactive	
Cc1ccnc2c1NC(=O)c1cccnc1N2C1CC1		4.49
CN(C)CCc1c[nH]c2ccc(C[C@H]3COC(=O)N3)cc12	inactive	
CCCCS(=N)(=O)CCC(N)C(=O)O (stereo not given)		-13.2
CC(C)OC(=O)C(C(=O)OC(C)C)=C1SC=CS1	inactive	
